Screening results (PubChem BioAssay)
Mtb hypoxia inh – PubChem AID 1159583. fluorescence inhibition, % (no concentration beside the values). hit rate 0.1% among 300,000. M. tuberculosis hypoxia-regulated fluorescent reporter, fluorescence; in the data active = fluorescence inhibition mostly above about 23%, no sharp cut-off; inactive = mostly below about 17%
Mtb bLac sens – beta-lactam sensitization of Mtb H37Rv, H37Rv | M. tuberculosis H37Rv growth with meropenem, percent inhibition | inhibition, % at 25 µM | hit rate 0.27% among 330,000 | AID 434955, 2010; call rule not given here;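 note: growth measured after seven days incubation then overnight dye step; 0% = bacteria only wells and 100% = bacteria with antibiotic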
ugtP null kill – growth inhibition of ugtP-null S. aureus, primary screen, RN4220 ugtP deletion, OD600. AID 1259309, 2017. hit rate 0.54% among 330,000. growth inhibition, % (test concentration not listed). 16 h; in the data active = growth inhibition above about 68%;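 note: plate controls were untreated wells for no effect and antibiotic for full effect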
PriA SSB inh – inhibitors of Klebsiella pneumoniae PriA binding to SSB C-terminal tail, primary screen, biochemical, AlphaScreen; PriA–SSB C-terminal tail interaction (Klebsiella pneumoniae); AlphaScreen SSBct-PriA binding, biotinylated peptide; inhibition, % at 33 µM; hit rate 0.6% among 430,000; AID 1272365, 2023; in the data active = inhibition mostly above about 37%, no sharp cut-off; inactive = mostly below about 20%;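 note: plate controls were negative control peptide for no effect and reference peptide for full effect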
RN4220 kill – growth inhibition of S. aureus RN4220, primary screen, OD600; 16 h; inhibition, % (no concentration beside the values); hit rate 0.33% among 330,000; in the data active = inhibition above about 85%;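 note: plate controls were untreated cells for no effect and reference antibiotic for full effect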
* marks the source's active call; other numbers are inactive results; ? = inconclusive; . = no result given; + = active, no number; ! = not active in a repeat. Shown are actives, neighbours in structure and some others; about 1% of the full set was active somewhere.

SMILES	Mtb hypoxia inh	Mtb bLac sens	ugtP null kill	PriA SSB inh	RN4220 kill
NS(=O)(=O)c1ccc(NC(=O)CCCn2nc(-c3cccs3)ccc2=O)cc1	.	.	.	-9.0	.
CCC(CC)n1ccc(C(=O)Nc2nc(-c3ccccn3)cs2)n1	.	.	.	3.5	.
Cc1ccc(C)c(-n2c(CNC(=O)c3ccc(S(=O)(=O)N4CCOCC4)cc3)nnc2SCC(=O)Nc2nnc(C)s2)c1	.	.	.	-35.0	.
O=C(CCN1CCc2ccccc21)c1ccc2c(c1)OCCO2	2.5	7.2	2.2	47.6*	9.6
Cc1ccc(OCCCC(=O)Nc2ccc3c(c2)OCO3)c(C)c1	.	.	.	36.0*	.
Cc1ccc(CO/N=C/C2=C(Cl)c3ccccc3CC2)cc1	.	36.2	.	.	.
CCOC(=O)CCCSc1nc2sc(C(=O)O)c(C)c2c(=O)[nH]1	.	.	.	-12.0	.
N=C1SCC(=O)N1c1ncc(Cc2ccccc2Cl)s1	16.6	.	88.6	1.3	92.6*
O=C(CN1CC(=O)Oc2ccccc21)OCC(=O)c1ccc(F)cc1	0.4	11.1	-1.2	77.0*	-1.8
Cc1ccc(NC(=O)C2SC(=Nc3ccccc3)C(C(=O)Nc3ccc(Cl)cc3)=C2N)cc1 (stereo not given)	6.8	.	-1.5	2.9	-8.3
Cc1nnc(NCc2ccccc2)c2ccccc12	80.8*	25.5	-1.8	2.2	-4.6
CCOc1cc(-c2nnc(NC(=O)c3cc(OC)c(OC)c(OC)c3)o2)cc(OCC)c1OCC	.	.	.	-16.0	.
CCCN1CCCc2cc(CCNS(=O)(=O)c3ccc(NC(C)=O)cc3C)ccc21	.	.	.	70.0*	.
c1ccc(CNc2nc(NCc3ccccc3)c3ccccc3n2)cc1	-1.6	94.1	100.6*	8.0	91.9*
Cc1cc(=O)[nH]c(-n2nc(C)cc2NC(=O)C(=O)NCCc2c[nH]c3ccccc23)n1	.	.	.	11.0	.
Cn1nc(CNC(=O)Nc2ccccc2Cl)cc1-c1ccccn1	.	.	.	3.0	.
c1ccc(-c2nnc(-c3ccco3)c(-c3ccco3)n2)nc1	.	.	.	114.5*	.
O=c1ccc(-c2ccccc2)nn1CCNS(=O)(=O)c1cc(C(F)(F)F)ccc1Cl	.	.	.	6.0	.
COC(=O)c1ccc(NC(=O)COc2cccc3c2OC(C)(C)C3)cc1	10.9	0.3	11.0	46.3*!	5.5
Cc1ccc(C(=O)CC(=O)c2ccccc2C)c(O)c1	0.1	?	87.1*	10.4	82.7
Cc1ccc(S(=O)(=O)N2C(c3ccc(Cl)c(Cl)c3)CC=C(C(=O)O)C2c2cccc(Cl)c2)cc1 (stereo not given)	10.5	.	100.1*	.	88.0*
CCOc1ccc(-c2cnc(N)n2C)cc1	-0.8	-1.3	-5.9	1.6	3.1
Clc1ccc2[nH]c3c(c2c1)CCc1cn[nH]c1-3	-8.0	76.0	78.8	2.1	98.3*
Cc1ccc(-c2csc3nc[nH]c(=S)c23)cc1C	0.5	75.1	-4.1	48.1*	1.2
COc1n[nH]c(C(=O)Nc2cc(Cl)ccc2Cl)c1[N+](=O)[O-]	6.8	36.4	88.4*	4.7	89.8*
SMILES	Mtb hypoxia inh	Mtb bLac sens	ugtP null kill	PriA SSB inh	RN4220 kill
O=C(Nc1cccnc1)c1cc(N2CCCCC2)ncn1	.	.	.	-14.0	.
CCN(CC)CCN(C(=O)c1ccc(C(=O)c2ccccc2)cc1)c1nc2cc3c(cc2s1)OCO3	4.4	-3.7	10.3	41.0*	-4.4
COCC(=O)Nc1ccc(Nc2ccc(C)nn2)cc1	.	.	.	-16.0	.
COc1cc(C(=O)NCCSc2ccc(Cl)cc2)cc(OC)c1OC	-9.5	-5.7	-5.4	-10.3	0.5
Cc1cc(C)c2sc(NC(=O)c3ccc(Br)o3)nc2n1	.	.	.	-5.0	.
O=[N+]([O-])c1ccc(O)c(C=NNc2nn[nH]n2)c1	0.7	.	86.9*	98.6	94.8*
Cc1ccc(-c2cc(-c3ccc(C)cc3)[n+](-c3ccccc3)c(-c3ccc(C)cc3)c2)cc1	.	100.0	100.3*	2.2	100.9*
O=C1OCCN1N=Cc1ccc([N+](=O)[O-])o1	-20.7	.	100.2*	-12.0	100.4*
CCn1cc(C(=O)O)c(=O)c2cnc(N3CCN(C(=S)Nc4ccccc4)CC3)nc21	-7.3	16.5	4.4	-9.4	17.4
Cc1nc2c([nH]1)C[C@@H](C(=O)NCc1cc3ccccc3o1)CC2	.	.	.	-13.0	.
c1ccc(-c2nn[nH]n2)nc1	5.4	-0.9	1.1	107.0*!	3.1
O=C(N/N=C/c1cccc2nccnc12)c1ccncc1	.	99.1	.	+	.
CC1CN(c2oc(Cc3cccc4ccccc34)nc2C#N)CC(C)O1 (stereo not given)	8.6	14.7	2.9	51.6*	1.8
COCCN(Cc1ccsc1)C(=O)C(C)(C)C	.	.	.	-4.0	.
CCCCC(CC)CNC(CC(=O)Nc1cccc(Cl)c1C)C(=O)O (stereo not given)	.	.	.	-1.0	.
O=C1OC2(CCCN(C(=O)Nc3ccc(Cl)c(Cl)c3)C2)c2ccccc21 (stereo not given)	.	.	.	1.0	.
CCc1cc2c(=O)[nH]c(N3CCCC3)nc2s1	.	-1.4	.	8.9	.
